Experimental findings from PubChem BioAssay (NCI) are described below.

Compounds without any hit were thinned out: in the full panel of roughly 83,000, 20% have a hit.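 Treatment: one concentration, 48 hours, 96-well format. Scoring: percent growth, with anything below 10 considered active.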 Unmarked numbers belong to inactive results. Activity calls are given as the source filed them.

Common to all, as to test: NCI-60 one-dose screen, 48 h (100 = growth as untreated, 0 = no growth, -100 = all killed)
What all share (conditions): 10 µM unless noted

Assay [1] deals with SR leukemia.
The test system of assay [2] is RPMI-8226 leukemia.
The test system of assay [3] is OVCAR-8 ovarian.
The subject of assay [4] is OVCAR-5 ovarian.
Assay [5] relates to OVCAR-4 ovarian.
The test system of assay [6] is SK-OV-3 ovarian.
Assay [7] relates to IGROV1 ovarian.
Assay [8] relates to OVCAR-3 ovarian.
Assay [9] deals with HS 578T breast.
The test system of assay [10] is NCI/ADR-RES ovarian.
For assay [11], the system named is T-47D breast.
The test system of assay [12] is BT-549 breast.
Assay [13] concerns MDA-MB-435 melanoma.
The test system of assay [14] is SW-620 colon.
For assay [15], the system named is MCF7 breast.
Assay [16] deals with HCT-116 colon.
Assay [17] has as its system HCC-2998 colon.
Assay [18] relates to KM12 colon.

Turning to `O=c1ccc(-c2nc(N3CCOCC3)c3ccccc3n2)c[nH]1`, the growth in assay [1] was 100%; in [2] it was 101%; in [3] it was 110%; in [4], 83.2%; in assay [5], 94.2%; in assay [6], 105%. The growth in assay [7] is 107%; in [8] it was 101%; in [9], 62.5%; in [10], 96.9%; in [11], 77%; in assay [12], 97.4%. Moreover, the growth is 99.7% in assay [13]; 107% in [14]; 89.1% in [15]; 101% in assay [16]; 105% in [17]; 107% in assay [18].

Turning to `COc1cc2oc(-c3cccc(C(=O)Nc4ccc(Br)cc4)c3)cc(=O)c2c(OC)c1OC`, the growth was 18.4% in assay [1]; 8.6% (active) in assay [2]; 40.5% in assay [3]; 61% in assay [4]; 57.6% in assay [5]; 69.4% in assay [6]. The growth in assay [7] was 52.3%; in assay [8], 76%; in assay [9], 65.2%; in assay [10] it was 45.7%; in assay [11], 36%; in assay [12], 45.8%. For the same compound, the growth in [13] is 65.6%; in [14] it was 94.6%; in assay [15] it was 78.1%; in assay [16] it was 45.6%; in [17], 81.9%; in [18], 46.6%.

For `NC1[C@H](c2c[nH]c3ccccc23)c2c([nH]c3ccccc23)[C@H]1c1c[nH]c2ccccc12` (some centres not stated), the growth in assay [1] is 81.7%; in [2], 77.7%; in assay [3], 99.8%; in assay [4], 92.7%; in [5], 86.6%; in assay [6], 115%. Also, the growth in assay [7] was 63.9%; in [8] it was 78.2%; in assay [9], 83.8%; in assay [10], 81.7%; in assay [11], 94.9%; in assay [12] it was 105%. Also, the growth is 100% in assay [13]; 96.3% in [14]; 90.8% in assay [15]; 74.2% in [16]; 97.3% in assay [17]; 91% in assay [18].

For `COc1ccc(OC)c(-c2cc(-c3ccc(Cl)cc3)c3c(N)c(C(=O)c4ccc(Cl)cc4)sc3n2)c1`, the growth in [1] is 101%; in assay [2], 94.2%; in assay [3] it was 104%; in assay [4] it was 96.4%; in assay [5], 93.1%; in assay [6] it was 89.8%. Also, the growth in [7] is 92.1%; in assay [8], 103%; in assay [9], 115%; in [10], 103%; in [11], 87.2%; in assay [12], 84.1%. The growth was 107% in assay [13]; 112% in assay [14]; 86.2% in assay [15]; 95.7% in [16]; 100% in [17]; 100% in [18].

For `COc1cc(NCCCCCNC(C)(C)C)c2ncccc2c1`, the growth in assay [1] is 113%; in assay [2] it was 7.94% (active); in assay [3], 102%; in assay [4], 110%; in assay [5], 22.6%; in [6], 97%. For the same compound, the growth is 37.2% in assay [7]; 81.2% in [8]; 88.3% in [9]; 85.4% in [10]; 19.9% in assay [11]; 109% in assay [12]. The growth is 94.6% in assay [13]; 96.7% in [14]; -54.4% (active) in assay [15]; 101% in assay [16]; 97.5% in [17]; 95.4% in assay [18].

As to `O=C(N/N=C/c1ccc(Oc2ccccc2)cc1)c1cnn2c1NC(c1ccccc1)C2` (configuration not stated), the growth in [1] was 31%; in assay [2], 75.7%; in assay [3], 52.1%; in [4] it was 78%; in [5], 26.6%; in [6], 48.5%. The growth was 59.3% in assay [7]; -32.6% (active) in assay [8]; 32.3% in [9]; 68.7% in assay [10]; 43% in [11]; 81.1% in [12]. In addition, the growth was 4.46% (active) in assay [13]; 42.1% in [14]; 17.7% in assay [15]; 32.2% in assay [16]; 71.8% in [17]; 44.7% in assay [18].

For the compound `O=C(CSc1nc2sc3c(c2c(=O)n1-c1ccc(Cl)cc1)CCCC3)Nc1nc(-c2cccc(Br)c2)cs1`, the growth in [1] is 80.6%; in assay [2] it was 96.4%; in [3] it was 68.1%; in assay [4], 75.7%; in assay [5], 72.9%; in assay [6], 94.2%. Also, the growth is 72.6% in assay [7]; 89% in assay [8]; 72.6% in assay [9]; 80.5% in assay [10]; 76.9% in assay [11]; 92.1% in assay [12]. Besides, the growth was 97.5% in assay [13]; 78.9% in assay [14]; 87.4% in [15]; 81.6% in [16]; 107% in assay [17]; 83.8% in assay [18].

On to `COc1ccc(/C=C/c2nc(Nc3ccc(S(=O)(=O)Nc4nc(C)cc(C)n4)cc3)c3ccccc3n2)cc1`, for which the growth is 49.5% in assay [1]; 62.3% in [2]; 66.1% in assay [3]; 74.9% in assay [4]; 77.2% in [5]; 90.9% in assay [6]. Further, the growth in assay [7] is 90.8%; in [8], 79.6%; in assay [9], 83.1%; in assay [10] it was 73.1%; in assay [11], 49.1%; in assay [12] it was 87.9%. For the same compound, the growth was 60.6% in [13]; 61.1% in assay [14]; 42.2% in [15]; 66.4% in [16]; 74.9% in assay [17]; 47.5% in assay [18].

Regarding `Cc1ccc(C(=O)/C(=C\c2ccc([N+](=O)[O-])cc2)S(=O)Cc2ccc(F)cc2)cc1` (configuration not stated), the growth is 7.86% (active) in assay [1]; -21.3% (active) in assay [2]; 12.5% in assay [3]; 37.3% in assay [4]; 30.6% in [5]; 102% in [6]. For the same compound, the growth in assay [7] was -16.8% (active); in assay [8], 9.09% (active); in [9] it was 21.9%; in assay [10], 26.8%; in assay [11], -26.6% (active); in assay [12] it was -0.818% (active). Besides, the growth in [13] is 45.5%; in assay [14], -27.7% (active); in assay [15], 7.88% (active); in [16], -70.7% (active); in assay [17], 22.8%; in assay [18] it was 19.4%.
